The list is not random: actives were taken first. Their share in the collection is about 2.2%.
dFosB activator: mouse delta FosB homodimer activation. P13346. actives 0.99% (n = 340,000). activation, % at 25 µM. AID 493131. purified delta FosB, TAMRA-CDK5 oligo fluorescence polarization; percent of positive-control signal above neutral wells;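 active = mean activation above about 17%, with every replicate also reaching it, limit read from the data, passing the limit was not always enough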
Target sequence (P13346 whole entry, looked up): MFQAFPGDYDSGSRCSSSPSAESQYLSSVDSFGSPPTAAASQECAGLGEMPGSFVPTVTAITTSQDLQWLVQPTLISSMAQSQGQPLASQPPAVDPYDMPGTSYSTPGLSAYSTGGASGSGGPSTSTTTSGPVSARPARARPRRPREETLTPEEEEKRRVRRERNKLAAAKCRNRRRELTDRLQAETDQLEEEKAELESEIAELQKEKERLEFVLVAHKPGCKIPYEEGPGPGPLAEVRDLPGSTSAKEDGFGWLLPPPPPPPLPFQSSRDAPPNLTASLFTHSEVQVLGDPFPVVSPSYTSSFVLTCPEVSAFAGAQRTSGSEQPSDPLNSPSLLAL
ZTA counter: ZTA (EBV) inhibition in EBNA-1 counter-screen; ZTA-DNA binding, fluorescence polarization; inhibition, % at 11 µM; actives 0.15% (n = 320,000); in the data active = inhibition above about 33%
Target sequence (P03206 whole entry, looked up): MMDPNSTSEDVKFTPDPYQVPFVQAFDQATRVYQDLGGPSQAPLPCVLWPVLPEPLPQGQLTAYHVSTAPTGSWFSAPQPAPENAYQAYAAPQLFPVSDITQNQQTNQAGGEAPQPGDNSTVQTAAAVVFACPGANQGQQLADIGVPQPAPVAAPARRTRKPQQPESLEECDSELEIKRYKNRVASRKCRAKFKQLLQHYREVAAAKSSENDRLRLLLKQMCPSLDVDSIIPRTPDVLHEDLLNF
EBNA-1 inh: blocks EBNA-1 binding to DNA; actives 0.34% (n = 300,000); inhibition, % at 14.8 µM; EBNA-1 DNA binding, fluorescence polarization; in the data active = inhibition above about 28%
PolyA inhibitor: yeast polyadenylation inhibition; actives 0.02% (n = 300,000); S. cerevisiae SKY197-pL101 polyadenylation reporter, beta-gal luminescence; efflux-impaired pdr1/pdr3 knockout yeast; score 100 = 6 SD above DMSO; activity score, % at 12 µM;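 active = lowest replicate activity score at least 50, where 100 means six control SD above control mean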;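 also: yeast exposed to compound for 9 h at 30 °C; higher score means more reporter readthrough which indicates perturbed polyadenylation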
NALP3 yeast inh: NALP3 inhibition in yeast; Yeast reconstituted NLRP3/ASC/caspase-1, beta-gal luminescence, 24 h; inhibition, % at 10 µM; actives 0.39% (n = 330,000);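 active = inhibition of 50% or more; inactive = inhibition below 50%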;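 also: plate controls were induced DMSO wells for no effect and uninduced yeast grown without galactose for full effect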
NALP1 inh: NALP1 inhibition; inhibition, % at 10 µM; S. cerevisiae NALP1/ASC/caspase-1 growth, X-gal OD620, 72 h; actives 0.61% (n = 280,000); AID 2071; in the data active = inhibition mostly above about 24%, no sharp cut-off; inactive = mostly below about 32%
The depositor's hits bear a star.

Results for COc1ccc2cc3c(N)nn(C(=O)Cc4ccc(Cl)cc4)c3nc2c1 ?
dFosB activator: -0.3; ZTA counter: 7.8; EBNA-1 inh: 2.5; PolyA inhibitor: 10.7; NALP3 yeast inh: 15.7; NALP1 inh: 4.4

What do the screens show for `COCCn1c(SCC(=O)NN2C(=O)NC(C)(c3ccccc3)C2=O)nnc1-c1ccncc1` (centres undefined)?
dFosB activator: -6.6; ZTA counter: 8.1; NALP3 yeast inh: -6.0

What do the screens show for `COC(=O)c1sccc1NC(=O)c1ccc(C)o1`?
dFosB activator: -30.4; ZTA counter: 4.8; EBNA-1 inh: -11.2; PolyA inhibitor: -9.5; NALP3 yeast inh: 45.4; NALP1 inh: 4.5

What do the screens show for `c1ccc(-c2cc3c(ccc4nonc43)nn2)cc1`?
dFosB activator: 0.0; ZTA counter: 8.1; EBNA-1 inh: -7.4; PolyA inhibitor: -8.6; NALP3 yeast inh: -2.3; NALP1 inh: 2.0

How did CCc1nnc(NC(=O)CSc2nnc(-c3ccccc3O)n2CC)s1 do in these assays?
dFosB activator: -3.8; ZTA counter: 5.1; EBNA-1 inh: 5.3; PolyA inhibitor: -6.8; NALP3 yeast inh: 12.0; NALP1 inh: 0.4

How did CS(=O)(=O)Cc1ccc(C(=O)N2CCN(C(=O)c3cccs3)CC2)cc1 do in these assays?
dFosB activator: 0.4; NALP3 yeast inh: 0.6

Results for Cc1ccnc(NC(=O)Cn2c(=O)oc3ccccc32)c1 ?
dFosB activator: 2.5; ZTA counter: 0.3; EBNA-1 inh: -0.5; PolyA inhibitor: 5.4; NALP3 yeast inh: -13.0; NALP1 inh: -9.2

How did CC1(C)C(C=C(Cl)Cl)C1C(=O)Nc1ccc([N+](=O)[O-])cc1 (centres undefined) do in these assays?
ZTA counter: 10.0; EBNA-1 inh: -8.9; NALP1 inh: 57.3*

What do the screens show for `NC(=O)c1nc(C(=O)N2CCN(c3ccccc3)CC2)c2ccccc2n1`?
dFosB activator: -0.6; ZTA counter: 4.2; NALP3 yeast inh: 9.4

How did Cc1ccc(S(=O)(=O)NC(=O)Nc2ccc(N(C)C)cc2)cc1 do in these assays?
dFosB activator: 10.3; ZTA counter: active; EBNA-1 inh: active; PolyA inhibitor: -18.7; NALP3 yeast inh: 42.5; NALP1 inh: 18.0

What do the screens show for `CC(C)NC(=O)c1ccccc1NC(=O)CS(=O)(=O)Cc1ccccc1`?
dFosB activator: 8.5; ZTA counter: -8.8; EBNA-1 inh: -4.4; PolyA inhibitor: 5.4; NALP3 yeast inh: 7.4; NALP1 inh: 35.7*

How did CCC(C)Nc1nc(-c2c[nH]c3ccccc23)cs1 (centres undefined) do in these assays?
dFosB activator: -7.6; ZTA counter: 54.9*; EBNA-1 inh: 19.3; PolyA inhibitor: -1.1; NALP3 yeast inh: 13.5; NALP1 inh: 8.9

What do the screens show for `Cc1cc(OCCCC(=O)N2CCCCC2)cc(C)c1Cl`?
dFosB activator: -1.0; ZTA counter: -1.2; EBNA-1 inh: 6.5; PolyA inhibitor: -9.6; NALP3 yeast inh: 40.5; NALP1 inh: 21.3*

What do the screens show for `Cc1cc(C)c(NC(=O)c2ccc3c(c2)CCN3S(C)(=O)=O)c(C)c1`?
dFosB activator: -6.3; ZTA counter: -20.4; EBNA-1 inh: -7.7; PolyA inhibitor: -3.0; NALP3 yeast inh: 19.1; NALP1 inh: 17.7

What do the screens show for `Cc1nc2c(=O)n(C)c(=O)n(C)c2nc1Cl`?
dFosB activator: -1.9; ZTA counter: 9.5; EBNA-1 inh: -6.5; PolyA inhibitor: -13.1; NALP1 inh: 93.9*

Results for COC(c1ccccc1)c1nnc(CCC(=O)N(C)CCc2ccccc2)o1 (centres undefined) ?
dFosB activator: -3.5; ZTA counter: 7.1; EBNA-1 inh: 1.9; PolyA inhibitor: inconclusive; NALP3 yeast inh: 5.0; NALP1 inh: 30.1*

What do the screens show for `O=C(C=Cc1ccccc1Cl)c1ccccc1`?
dFosB activator: -13.7

How did COc1cc2sc(-c3ccccc3OC)c(-c3ccc(OCCN4CCCCC4)cc3)c2cc1OC do in these assays?
dFosB activator: 1.7; NALP3 yeast inh: 22.7

What do the screens show for `CC(C)c1ccc(NC(=S)NNC(=O)c2cccnc2)cc1`?
dFosB activator: -5.3; ZTA counter: 10.4; EBNA-1 inh: -6.9; PolyA inhibitor: -8.0; NALP3 yeast inh: 31.7; NALP1 inh: 0.1

How did CN(C)CCCNc1c2c(nc3ccccc13)CCC2 do in these assays?
dFosB activator: 20.3*; ZTA counter: -4.4; EBNA-1 inh: -7.9; PolyA inhibitor: 3.2; NALP3 yeast inh: 7.0; NALP1 inh: 25.9

Results for Nc1nc(NCCCN2CCOCC2)nc(Nc2ccccc2F)c1[N+](=O)[O-] ?
dFosB activator: 25.3*; ZTA counter: 12.9; EBNA-1 inh: 6.7; PolyA inhibitor: 16.3; NALP3 yeast inh: 25.0; NALP1 inh: 10.2

What do the screens show for `CC(=O)Nc1cc(OC(C)=O)c2nonc2c1OC(C)=O`?
dFosB activator: -1.2; ZTA counter: 69.7*; EBNA-1 inh: 6.6; NALP3 yeast inh: 26.4; NALP1 inh: -17.0

Results for Cc1ccc(-n2c(=O)c(C#N)cc3c(=O)n4cccc(C)c4nc32)cc1 ?
dFosB activator: 9.0; ZTA counter: -1.2; EBNA-1 inh: -2.4; PolyA inhibitor: -10.8; NALP3 yeast inh: 13.2; NALP1 inh: 37.0*

How did CCOc1ccccc1NC(=O)COC(=O)c1c(CC)noc1C do in these assays?
dFosB activator: 5.8; NALP3 yeast inh: 9.3

What do the screens show for `COc1cccc(/C=N/NC(=O)c2ccoc2C)c1`?
dFosB activator: -0.4; ZTA counter: 5.7; EBNA-1 inh: 13.6; PolyA inhibitor: 6.4; NALP3 yeast inh: 15.6; NALP1 inh: 35.5*

What do the screens show for `Cc1ccc(-c2csc3ncn(CC(N)=O)c(=O)c23)cc1C`?
dFosB activator: -2.1; ZTA counter: -12.9; EBNA-1 inh: 5.4; PolyA inhibitor: 5.9; NALP3 yeast inh: 10.1; NALP1 inh: -7.6

Results for Cc1cc(C)c(S(C)(=O)=O)c(Oc2ccc(C(C)(C)C)cc2)n1 ?
dFosB activator: -2.5; ZTA counter: -2.9; EBNA-1 inh: 6.0; PolyA inhibitor: -0.1; NALP3 yeast inh: 16.3; NALP1 inh: 30.5*

How did Nc1nc(N)c(C=Nc2ccc(Br)cc2)c(Nc2ccc(Br)cc2)n1 do in these assays?
dFosB activator: 107.7*; ZTA counter: 14.3; EBNA-1 inh: -13.5; PolyA inhibitor: -3.5; NALP3 yeast inh: 16.2; NALP1 inh: 28.0

Assay outcomes deposited in PubChem BioAssay by several laboratories.
